According to PubChem BioAssay AID540361 (National Center for Advancing Translational Sciences (NCATS), 2011):
Results filed as inconclusive are left out. Values without a mark were called inactive. Calls come from the whole dose curve; as a rule, active = well fitted curve in the direction sought with a large enough effect; inconclusive = small, poorly fitted or top-dose-only effect, or another doubt; inactive = no such curve, though single readings can be large or run the other way.

Each compound was assayed against Alpha-galactosidase A (Homo sapiens) (UniProt P06280) (assay: Activators of Human alpha-Glucosidase as a Potential Chaperone Treatment of Pompe Disease: Alpha-Galactosidase Counter Screen). Settings: purified human alpha-galactosidase, 4-MU fluorogenic substrate; series mostly up to 57.1 µM; activity change, negative = inhibition: at the top concentration.
Text: Alpha-glucosidase is responsible for hydrolysis of terminal, non-reducing 1,4-linked alpha-D-glucose residues with release of alpha-D-glucose. It is a lysosomal hydrolase that is required for the degradation of a small percentage (1-3%) of cellular glycogen in human. Deficiency of this enzyme results in glycogen-storage disease type II (GSDII), also referred to as Pompe disease, an autosomal recessive disorder. Structurally normal glycogen is accumulated in lysosomes and cytoplasm in affected patients, primarily in muscle tissues. Excessive glycogen storage within lysosomes may interrupt normal functioning of other organelles and leads to cellular injury. In turn, this leads to enlargement and dysfunction of the entire organ involved (eg, cardiomyopathy and muscle weakness). It has reported that the improper folding and trafficking of alpha-glucosidase resulting from the genetic mutations may account for a significant number of Pompe patients. […] After screening for activators for alpha-glucosidase, we used this counter screen against alpha-galactosidase to test for specificity of the hits. NIH Chemical Genomics Center [NCGC] NIH Molecular Libraries Probe Production Centers Network [MLPCN] MLPCN Grant: MH086442-01 Assay Submitter (PI): Wei Zheng
This is a fluorogenic enzyme assay with 4-methylumbelliferyl-[…] as the substrate and human alpha-galactosidase as the enzyme preparation. Upon the hydrolysis of this fluorogenic substrate, the resulting product, 1. 4-methyllumbelliferone, can be excited at 365 nm and emits at 440 nm which can be detected by a standard fluorescence plate reader. Data were normalized to the controls for basal activity (without enzyme) and 100% activity (with enzyme). In the AC50 values were determined from concentration-response data modeled with the standard Hill equation. Assay buffer: 50 mM citric acid (titrated with potassium phosphate to pH 5.0), 0.005% Tween-20, pH 5.0. (pH 5.0 is an optimal condition for this enzyme assay) 1536-well assay protocol for the human alpha-galactosidase: (1) Add 2 ul/well of enzyme (4 nM final) (2) Add 23 nL compounds in DMSO solution. The final titration was 0.7 nM to 77 uM. (3) Add 1 ul of substrate (400 uM final) (4) Incubate at room temperature for 20 min. (5) Add 2 ul stop solution (1M NaOH and 1M Glycine mixture, pH 10) (6) Detect the assay plate in a ViewLux plate reader (PerkinElmer) with Ex=365 nm and Em=440nm. Keywords: Alpha-glucosidase, Pompe Disease, pharmacological chaperone, chaperone therapy, high throughput screening, alpha-glucosidase inhibitor, MLSMR, MLSCN, NIH Roadmap, qHTS and NCGC

Alpha-galactosidase A (Homo sapiens), sequence (P06280 whole entry, looked up): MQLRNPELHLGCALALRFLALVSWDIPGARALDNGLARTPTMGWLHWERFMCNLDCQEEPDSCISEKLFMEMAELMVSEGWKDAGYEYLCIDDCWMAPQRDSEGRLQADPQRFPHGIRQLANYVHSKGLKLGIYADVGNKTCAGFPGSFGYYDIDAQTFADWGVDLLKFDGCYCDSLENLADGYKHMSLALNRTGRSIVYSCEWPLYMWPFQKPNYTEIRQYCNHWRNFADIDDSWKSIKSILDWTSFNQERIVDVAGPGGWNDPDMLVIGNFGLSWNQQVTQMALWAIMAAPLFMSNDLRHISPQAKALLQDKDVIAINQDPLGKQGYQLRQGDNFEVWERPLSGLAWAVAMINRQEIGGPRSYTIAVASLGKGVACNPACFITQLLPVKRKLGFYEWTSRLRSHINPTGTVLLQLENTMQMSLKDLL

Structure (SMILES) | activity change, negative = inhibition
COc1ccc(CCc2c[nH]c(=O)c3cncnc23)cc1OC | -5.98%
COc1ccc(C#Cc2cnc(Cl)c3cncnc23)cc1OC | 3.52% [at 48.8 µM]
c1csc(-c2nc(NCC3CCCO3)c3ccccc3n2)c1 (stereo unspecified) | 0% [at 48.8 µM]
CCCN1CNc2c(c(=O)[nH]c(=O)n2CCc2ccc(OC)c(OC)c2)C1 | 0.385%
CCCN1CNc2c(c(=O)[nH]c(=S)n2Cc2ccc(OC)c(OC)c2)C1 | 0%
CCCN1CNc2c(c(=O)[nH]c(=S)n2CCc2ccc(C)c(C)c2)C1 | 0%
O=S(=O)(c1ccc(Cl)cc1)N1CCN(c2nc(Nc3cc(Cl)ccc3O)nc3ccccc23)CC1 | 0% [at 48.8 µM]
OCCNc1nc(-c2cccs2)nc2ccccc12 | 0%
CCCN1CNc2c(c(=O)[nH]c(=S)n2CCc2cc(C)ccc2C)C1 | 0%
CCCN1CNc2c(c(=O)[nH]c(=S)n2CCc2cccc(C)c2C)C1 | 0%
CCCN1CNc2c(c(=O)[nH]c(=S)n2CCc2ccsc2)C1 | 0%
O=S(=O)(c1ccc(Cl)cc1)N1CCN(c2nc(-c3cccs3)nc3ccccc23)CC1 | 0%
CCCN1CNc2c(c(=O)[nH]c(=S)n2CCc2c(C)cccc2C)C1 | 0%
CCCN1CNc2c(c(=O)[nH]c(=S)n2CCc2ccc3c(c2)OCCO3)C1 | 0%
COc1ccc(CCn2c(=S)[nH]c(=O)c3c(C)cc(C)nc32)cc1OC | 19.6%
COc1ccc(CCn2c3c(c(=O)[nH]c2=S)CN(C)CN3)cc1OC | 0%
COc1ccc(CCn2c3c(c(=O)[nH]c2=S)CN(C(C)C)CN3)cc1OC | 0%
COc1ccc(C#Cc2c[nH]c(=O)c3cncnc23)cc1OC | -8.98%
COc1ccc(CCn2c3c(c(=O)[nH]c2=S)CN(c2ccccc2)CN3)cc1OC | 0%
COc1ccc(CCn2c(=S)[nH]c(=O)c3nccnc32)cc1OC | 0%
CCCN1CNc2c(c(=O)[nH]c(=S)n2CCC(C)(C)C)C1 | 0%
